Nine compounds from PubChem BioAssay can be followed below.

Results filed as inconclusive are left out. The source made the active and inactive calls.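 The calls were made as follows, unless noted: active = viability at or under a set limit in both replicates, limit being median viability minus 3 SD (cut at about 48% in these data, passing the limit was not always enough); inconclusive = at or under the limit in just one replicate; inactive = at or above the limit in both replicates.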

Test [1] is described as follows: reducers of endogenous Her2 protein level, primary screen, SKBR3 breast tumor cells, AlphaScreen, ATP viability (AID 461;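 active = Her2 level under about 52% in both replicate screens, with viability over 70% of control, limit read from the data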;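 as to Her2 level: lower value means less Her2 protein in the cells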;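 as to viability: percent of carrier control wells set as 100% viability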). Particulars: 18-24 h, measured here: SKBR3 viability, ATP luminescence, at 10 µM.
The target in test [2] is Receptor tyrosine-protein kinase erbB-2 (Homo sapiens) (UniProt P04626). The test is described as above. Conditions: 18-24 h, at 10 µM, stronger effect = lower value.
Chain of Receptor tyrosine-protein kinase erbB-2 (Homo sapiens) (P04626 whole entry, looked up): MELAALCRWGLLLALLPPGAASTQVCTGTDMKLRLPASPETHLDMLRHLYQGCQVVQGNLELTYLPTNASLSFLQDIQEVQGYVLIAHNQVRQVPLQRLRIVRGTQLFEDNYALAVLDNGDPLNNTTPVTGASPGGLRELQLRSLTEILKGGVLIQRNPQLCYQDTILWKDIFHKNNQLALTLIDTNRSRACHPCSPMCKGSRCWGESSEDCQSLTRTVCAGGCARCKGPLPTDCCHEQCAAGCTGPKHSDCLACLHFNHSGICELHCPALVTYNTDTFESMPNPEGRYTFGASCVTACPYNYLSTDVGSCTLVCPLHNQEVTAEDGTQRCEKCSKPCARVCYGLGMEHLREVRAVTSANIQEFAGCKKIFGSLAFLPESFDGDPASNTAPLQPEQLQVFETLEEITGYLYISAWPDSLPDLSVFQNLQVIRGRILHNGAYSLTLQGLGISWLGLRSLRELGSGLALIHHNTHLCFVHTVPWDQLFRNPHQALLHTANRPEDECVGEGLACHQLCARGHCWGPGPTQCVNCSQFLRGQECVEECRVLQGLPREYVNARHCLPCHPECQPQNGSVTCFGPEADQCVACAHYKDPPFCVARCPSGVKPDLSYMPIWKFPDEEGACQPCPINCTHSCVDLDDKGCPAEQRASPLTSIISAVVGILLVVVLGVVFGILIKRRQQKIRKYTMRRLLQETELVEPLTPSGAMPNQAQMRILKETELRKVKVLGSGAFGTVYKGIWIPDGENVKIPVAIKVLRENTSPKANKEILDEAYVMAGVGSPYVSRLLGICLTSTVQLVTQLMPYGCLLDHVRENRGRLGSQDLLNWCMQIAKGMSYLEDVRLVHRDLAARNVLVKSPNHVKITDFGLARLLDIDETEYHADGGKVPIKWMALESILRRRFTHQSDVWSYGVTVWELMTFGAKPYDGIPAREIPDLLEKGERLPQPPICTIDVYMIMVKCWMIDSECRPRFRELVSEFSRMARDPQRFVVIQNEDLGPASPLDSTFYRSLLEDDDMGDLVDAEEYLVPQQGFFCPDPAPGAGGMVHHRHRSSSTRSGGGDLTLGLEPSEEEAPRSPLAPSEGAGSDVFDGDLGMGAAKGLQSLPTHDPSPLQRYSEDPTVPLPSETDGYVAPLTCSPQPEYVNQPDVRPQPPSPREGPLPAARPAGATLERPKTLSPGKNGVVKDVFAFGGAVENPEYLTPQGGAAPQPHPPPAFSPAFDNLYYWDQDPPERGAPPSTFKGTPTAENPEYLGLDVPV
The nature of test [3]: SK-BR-3 cell growth inhibitors, pilot screen, 24 h, human (AID 572;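 active = viability at or below 10% of carrier control in both of two separate runs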;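 also: compound exposure lasted between 18 and 24 h rather than exactly 24 h; 100% = carrier-treated control wells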). Particulars: SK-BR-3 viability, CellTiter-Glo luminescence, at 10 µM, stronger effect = lower value.
A short description of test [4]: HUVEC growth inhibition – cell-based, human, primary screen (AID 575;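 active = viability at or below 30% in both replicate assays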;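 also: 100% = median of untreated cell wells with 0.1% DMSO on each plate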). Conditions: HUVEC proliferation, CellTiter-Glo luminescence, 72 h; at 10 µM; stronger effect = lower value.
The nature of test [5]: growth inhibitors of H69AR lung tumor, primary screen, human, duplicate replicates (AID 580).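 Also: 100% = mean luminescence of untreated wells and 0% = no signal.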 Conditions: H69AR lung tumor cells viability, ATP luminescence, 72 h; at 10 µM; stronger effect = lower value.
Test [6] in a line: reversal of MRP1-mediated doxorubicin resistance, pilot screen, H69AR cells, doxorubicin co-treatment (AID 601;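 active = viability loss from added drug above about 55%, and viability with drug at most 40%, in both replicates, limit read from the data, passing the limit was not always enough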). Conditions: CellTiter-Glo, 72 h, at 10 µM; for differential viability (reversal): stronger effect = higher value.
Test [7] can be described thus: 384-well plate pilot, post-Golgi transport modulator project, inhibition of yeast transport mutant growth (AID 636; in the data active = inhibition above about 31%). Conditions: absorbance 615 nm, about 18 h, stronger effect = higher value.
A short description of test [8]: growth suppression of yeast trafficking mutant, preliminary HTS, modulators of trafficking downstream of Golgi apparatus project, 1536-format plate, OD 615 nm (AID 637; in the data active = inhibition above about 30%). Conditions: yeast transport mutant growth, absorbance 615 nm, 18 h; stronger effect = higher value.
The nature of test [9]: OD615 S. cerevisiae growth inhibition, permissive medium, pilot counter-assay, permissive growth control for S. cerevisiae lifespan shortening project (AID 705;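 active = growth inhibition above 25% in both replicates, a cutoff set 3 SD above the mean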). Particulars: OD615, 24 h, at 10 µM, stronger effect = higher value.
Test [10] is described as follows: Restrictive medium S. cerevisiae growth inhibition, OD615, pilot screen of yeast lifespan reduction project, restrictive growth control (AID 706;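 active = growth inhibition above a set limit, 3 SD over mean compound inhibition, in both replicates, cut at about 43% in these data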;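 also: modified DeaD lifespan yeast strain shifted to restrictive glucose medium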). Conditions: OD615, 48 h, at 10 µM, stronger effect = higher value.
Test [11] in a line: viability gain of MRP-1-high H69AR cells under doxorubicin, pilot screen, MRP-1 activator project, CellTiter-Glo, duplicate (AID 807;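 active = viability increase at or above a cutoff of the median across tested compounds plus 3 SD, cut at about 8.5% in these data, passing the limit was not always enough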;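 also: compound pretreatment 18-22 h then 72 h combined with doxorubicin; 0% = doxorubicin alone and 100% = vehicle without doxorubicin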). Conditions: H69AR viability with doxorubicin, CellTiter-Glo luminescence; at 10 µM; stronger effect = higher value.
The nature of test [12]: growth suppression of beta-catenin knockout HCT116, pilot screen, human colon tumor cells (AID 823;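 active = cell viability at or below a set limit in both duplicate runs, the limit being the all-compound median minus 4 SD, cut at about 23% in these data, passing the limit was not always enough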;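 also: 0% = wells killed by 20 µM Hyamine and 100% = untreated DMSO cell wells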). Particulars: CellTiter-Glo, 60 h, at 10 µM, stronger effect = lower value.
A short description of test [13]: growth suppression of PTEN-deleted HCT116, pilot screen, cell-based, HCT116 clonal line, CellTiter-Glo (AID 824;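 active = viability at or below 27.92% in each of two runs, the all-compound median minus 4 SD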;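 also: 0% = 20 µM Hyamine control and 100% = vehicle cell control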). Conditions: 60 h, at 10 µM, stronger effect = lower value.
The nature of test [14]: inhibitors of the yeast RAM network, pilot screen, dse1pr::URA3 reporter, 5-FOA selection (AID 869;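 active = inhibition over a set limit, the all-compound mean plus 3 SD, in both replicate runs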;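 also: 0% = DMSO wells with no growth and 100% = 10 µM 1-NA-PP1 with full growth; RAM network block rescues cells from 5-FOA so hits raise OD615 growth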). Conditions: S. cerevisiae dse1pr::URA3 5-FOA growth, OD615, 2 d; at 10 µM; stronger effect = higher value; strain carries analog-sensitive mutant Cbk1 kinase.
Test [15] can be described thus: RAM signaling pathway blockade in yeast – S. cerevisiae, Pdr1DBD-CYC8 efflux-inhibited sensitized strain, primary screen (AID 1298;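 active = RAM network inhibition above 8.4% in each of two replicates, 3 SD over the compound average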;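 also: 0% = DMSO untreated cells without growth and 100% = 10 µM 1-NA-PP1 full growth; higher means more yeast growth rescued from 5-FOA killing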). Conditions: S. cerevisiae cbk1-as DSE1-URA3 strain, 5-FOA growth OD615, 2 d; at 50 µM; stronger effect = higher value.
Where [16] appears, read: H69AR cells + 2 uM doxorubicin, measured here: viability with 2 uM doxorubicin, stronger effect = lower value.
[17] abbreviates: H69AR cells, compound alone cytotoxicity.

Take `COc1ccc(OC)c(NC(=O)c2nnn(Cc3ccc(Br)cc3F)c2N)c1`: the viability in test [1] was 80%; in test [3], 80% (inactive); in [4], 40.9% (inactive); in test [5], 75.7% (inactive); in [6] (setting [16]), 58.9%; in test [6] (setting [17]), 75.7%. The viability is 69.5% (inactive) in [12] and 66.1% (inactive) in test [13]. Moreover, the Her2 level in test [2] is 88% (inactive). The differential viability (reversal) in test [6] (H69AR cells + 2 uM doxorubicin) was 16.7% (inactive). The values for the inhibition in test [7], in test [8] and in test [14] were 1.07% (inactive), -0.49% (inactive) and 1.21% (inactive), respectively. In addition, the growth inhibition in test [9] is -0.51% (inactive); in test [10], -7.43% (inactive). Besides, in test [11], the viability increase was 0.57% (inactive). For the same compound, the RAM network inhibition in test [15] was 4.25% (inactive).

With `COc1ccc(NC(=O)c2cc(C3CC3)on2)c(OC)c1`, the viability in [1] is 96.5%; in test [3], 96.5% (inactive); in test [4], 86.7% (inactive); in [5], 91.2% (inactive); in test [6] (setting [16]) it was 99.1%; in test [6] (setting [17]), 91.2%. For the same compound, the viability in test [12] is 101% (inactive); in test [13], 92.2% (inactive). In addition, in test [2], the Her2 level is 91.5% (inactive). Besides, the differential viability (reversal) in test [6] (H69AR cells + 2 uM doxorubicin) is -7.87% (inactive). In addition, the inhibition in test [7] is 0% (inactive); in [8] it was 1.17% (inactive); in test [14] it was -0.14% (inactive). The figures for the growth inhibition in test [9] and in [10] were 4.41% (inactive) and 9.96% (inactive), respectively. In [11], the viability increase is -1.92% (inactive). Further, in test [15], the RAM network inhibition was 4.64% (inactive).

As for `COC(=O)c1ccsc1NC(=O)CN1C(=O)CCC1=O`, the viability in test [1] was 83.5%; in test [3] it was 83.5% (inactive); in [4], 83.1% (inactive); in [5], 91.6% (inactive); in [6] (setting [16]) it was 69.2%; in [6] (setting [17]), 91.6%. Besides, the viability in [12] was 100% (inactive); in [13], 98.7% (inactive). For the same compound, the Her2 level in test [2] is 121% (inactive). Also, the differential viability (reversal) in test [6] (H69AR cells + 2 uM doxorubicin) was 22.4% (inactive). Moreover, the inhibition in test [7] was -1.33% (inactive); in test [8] it was 15.7% (inactive); in test [14] it was -0.08% (inactive). Further, the growth inhibition in [9] was -2.7% (inactive); in test [10] it was -9.07% (inactive). Besides, the viability increase in [11] is -1.57% (inactive). Further, in test [15], the RAM network inhibition was 0.15% (inactive).

For the compound `COc1ccccc1CNC(=O)C1CCCN(S(=O)(=O)c2cccc3cccnc23)C1` (stereo not drawn), the viability in test [1] is 92.5%; in test [3], 92.5% (inactive); in [4], 111% (inactive); in test [5], 92% (inactive); in test [6] (setting [16]), 92.3%; in test [6] (setting [17]) it was 92%. The results for the viability in test [12] and in test [13] were 90.6% (inactive) and 91.6% (inactive), respectively. Besides, in test [2], the Her2 level was 98.5% (inactive). Also, the differential viability (reversal) in test [6] (H69AR cells + 2 uM doxorubicin) was -0.39% (inactive). Moreover, the inhibition in test [7] is -4.53% (inactive); in test [8] it was -2.17% (inactive); in test [14], 3.08% (inactive). For the same compound, the values for the growth inhibition in test [9] and in test [10] were -5.17% (inactive) and -12.7% (inactive), respectively. For the same compound, the viability increase in test [11] is -3.42% (inactive). The RAM network inhibition in test [15] is 6.37% (inactive).

For `Cc1ccccc1OCc1nnc2n1CC(C)S2` (stereo not drawn), the viability is 99% in test [1]; 99% (inactive) in test [3]; 88.6% (inactive) in test [4]; 92.3% (inactive) in [5]; 90.9% in [6] (setting [16]); 92.3% in [6] (setting [17]). Further, the viability in test [12] is 97.8% (inactive); in test [13], 95.3% (inactive). The Her2 level in test [2] was 95% (inactive). Also, the differential viability (reversal) in [6] (H69AR cells + 2 uM doxorubicin) was 1.37% (inactive). The inhibition in test [7] is -4.27% (inactive); in test [8] it was -2% (inactive); in test [14] it was 0.795% (inactive). Moreover, the growth inhibition in [9] is 3.34% (inactive); in [10] it was 16.6% (inactive). The viability increase in test [11] is 0.12% (inactive). In addition, the RAM network inhibition in test [15] was -0.06% (inactive).

For the compound `Oc1c(C(c2ccccc2)N2CCc3ccccc3C2)sc2ncnn12` (stereo not drawn), the viability is 87.5% in test [1]; 87.5% (inactive) in test [3]; 74.4% (inactive) in test [4]; 85% (inactive) in [5]; 85.1% in [6] (setting [16]); 85% in [6] (setting [17]). Besides, the values for the viability in test [12] and in [13] were 97.1% (inactive) and 93.3% (inactive), respectively. Besides, the Her2 level in [2] was 82.5% (inactive). Further, the differential viability (reversal) in test [6] (H69AR cells + 2 uM doxorubicin) was -0.02% (inactive). Also, the inhibition is -2.69% (inactive) in [7], -2% (inactive) in test [8] and 1.78% (inactive) in test [14]. Besides, the growth inhibition in test [9] is 7.92% (inactive); in [10] it was 8.2% (inactive). The viability increase in test [11] was 3.99% (inactive). In test [15], the RAM network inhibition was 4.48% (inactive).

On to `COc1ccc(C2CC(c3ccco3)n3ncnc3N2)cc1` (stereo not drawn), for which the viability is 88% in [1]; 88% (inactive) in test [3]; 93.1% (inactive) in test [4]; 95.4% (inactive) in test [5]; 98.6% in test [6] (setting [16]); 95.4% in test [6] (setting [17]). In addition, the viability in [12] was 97.7% (inactive); in test [13], 94.6% (inactive). In addition, the Her2 level in test [2] was 97% (inactive). The differential viability (reversal) in [6] (H69AR cells + 2 uM doxorubicin) is -3.17% (inactive). Besides, the inhibition in test [7] is -3.07% (inactive); in test [8] it was -8.5% (inactive); in test [14], 2.36% (inactive). In addition, the figures for the growth inhibition in test [9] and in test [10] were -4.26% (inactive) and 1.61% (inactive), respectively. Also, the viability increase in [11] is -0.91% (inactive). For the same compound, the RAM network inhibition in [15] is 0.32% (inactive).

For `O=C(c1cc(C2CC2)on1)N1CCN(C(c2ccccc2)c2ccccc2)CC1`, the viability in test [1] is 84.5%; in [3], 84.5% (inactive); in test [4], 113% (inactive); in test [5], 87.7% (inactive); in [6] (setting [16]), 94.6%; in test [6] (setting [17]) it was 87.7%. Further, the viability is 90.9% (inactive) in test [12] and 76.8% (inactive) in test [13]. The Her2 level in test [2] was 95.5% (inactive). For the same compound, in test [6] (H69AR cells + 2 uM doxorubicin), the differential viability (reversal) is -6.88% (inactive). Moreover, the results for the inhibition in test [7], in test [8] and in [14] were 0.9% (inactive), -0.83% (inactive) and 0.66% (inactive), respectively. Moreover, the results for the growth inhibition in [9] and in [10] were -17.5% (inactive) and -18.4% (inactive), respectively. In addition, the viability increase in [11] is 2.29% (inactive). Besides, the RAM network inhibition in test [15] was 7.26% (inactive).

As to `CC1CCN(C(=O)CSc2nnc(Cc3cc(=O)[nH]c(=O)[nH]3)n2-c2ccc(Cl)cc2)CC1`, the viability in test [1] is 92.5%; in test [3] it was 92.5% (inactive); in test [4], 101% (inactive); in test [5], 101% (inactive); in [6] (setting [16]), 98.2%; in test [6] (setting [17]), 101%. Besides, the viability in [12] was 105% (inactive); in test [13], 100% (inactive). Besides, in test [2], the Her2 level is 117% (inactive). Also, the differential viability (reversal) in test [6] (H69AR cells + 2 uM doxorubicin) is 2.73% (inactive). Also, the results for the inhibition in test [7], in test [8] and in test [14] were -1.54% (inactive), -4.17% (inactive) and -0.375% (inactive), respectively. Moreover, the growth inhibition in test [9] is -17.1% (inactive); in [10], -15.4% (inactive). For the same compound, in [11], the viability increase was -0.15% (inactive). Moreover, the RAM network inhibition in test [15] is 4.41% (inactive).
